# Source: PubChem BioAssay AID1851 (National Center for Advancing Translational Sciences (NCATS), 2009)
# Out of some 16,000 compounds screened, about 5,100 (32%) were called active. Not shown: some 25% with an inconclusive outcome. Calls come from the whole dose curve; as a rule, active = well fitted curve in the direction sought with a large enough effect; inconclusive = small, poorly fitted or top-dose-only effect, or effect the other way; inactive = no such curve, though single readings can be large or run the other way. The list shows a part of the results. More than one record can exist for a structure, and the calls need not agree.
# Molecular target: Cytochrome P450 3A4 (Homo sapiens) (UniProt P08684)
# Sequence (P08684 whole entry, looked up): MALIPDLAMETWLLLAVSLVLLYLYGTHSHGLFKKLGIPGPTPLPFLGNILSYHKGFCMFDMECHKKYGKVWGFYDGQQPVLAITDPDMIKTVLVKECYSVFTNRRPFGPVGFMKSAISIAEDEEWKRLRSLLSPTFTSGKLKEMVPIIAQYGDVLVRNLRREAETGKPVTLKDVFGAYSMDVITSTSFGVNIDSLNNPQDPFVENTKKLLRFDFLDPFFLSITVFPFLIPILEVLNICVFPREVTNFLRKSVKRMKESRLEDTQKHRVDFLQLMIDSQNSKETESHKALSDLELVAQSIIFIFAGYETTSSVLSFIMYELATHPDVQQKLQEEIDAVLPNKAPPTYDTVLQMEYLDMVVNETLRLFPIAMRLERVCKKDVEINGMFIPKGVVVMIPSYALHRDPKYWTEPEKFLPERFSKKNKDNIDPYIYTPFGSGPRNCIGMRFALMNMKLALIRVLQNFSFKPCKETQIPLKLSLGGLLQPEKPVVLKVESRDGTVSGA
# Experiment: Cytochrome panel assay with activity outcomes
# Conditions: recombinant CYP, pro-luciferin dealkylation, luminescence, p450-cyp3a4; series mostly up to 57.1 µM; activity, negative = inhibition: at the top concentration
# % is set by controls: 0 for no effect and ±100 for the full control effect.
Compound,"activity, negative = inhibition",AC50
CCCCC1(CCCC)C(=O)NC(=Nc2cccc(C)c2)NC1=O,,12.6 µM (active)
O=C(O)[C@@H](O)[C@@H](O)[C@@H]1[O][Sb][O][C@@H]1CO,-1.25% [at 11.4 µM] (inactive),
S=C=Nc1cccc(C2(N3CCCCC3)CCCCC2)c1,,15.8 µM (active)
O=C(N/N=C(\c1ccccc1)c1cccnc1)C(O)(c1ccccc1)c1ccccc1,,7.94 µM (active)
CN1C2CCC1CC(OC(=O)c1ccc(Cl)cc1)C2 (stereo not given),0.0365% (inactive),
CC(=O)N1CC[N+](C)(C)CC1,-9.17% (inactive),
C[N+](C)(C)[C@H](Cc1c[nH]c(=S)[nH]1)C(=O)O,-1.29% [at 11.4 µM] (inactive),
CN1CCc2cccc(Cl)c2CC1,-2.46% (inactive),
CO[C@H]1C=C2CCN(C)[C@@H]2[C@@H]2c3cc4c(cc3C(=O)O[C@H]21)OCO4,-22.2% [at 25.6 µM] (inactive),
CNCCc1cnc[nH]1,-27.6% (inactive),
C=CCn1c(O)c(C(CC)=NC2CC2)c(=O)[nH]c1=O,-14.9% [at 2.29 µM] (inactive),
CC(C)[C@H](CO)Nc1nc(Nc2cccc(Cl)c2)c2ncn(C(C)C)c2n1,,12.6 µM (active)
CC(C)=C[C@H]1[C@@H](C(=O)OCc2cc3c(cc2Cl)OCO3)C1(C)C,,0.316 µM (active)
C[C@@]12CC[C@@H]3[C@H](CCC4=CC(=O)CC[C@]43C)[C@@H]1CC[C@@H]2C(=O)COS(=O)(=O)c1ccc(Br)cc1,20.5% [at 11.4 µM] (inactive),
CN(C)CCCNc1c2c(nc3ccc(Cl)cc13)CCCC2,0.971% [at 11.4 µM] (inactive),
CCCCCCCCCC[Si](C)(C)CCC(=O)N[C@@H](Cc1ccc(C)cc1)c1ccccc1,-12.4% (inactive),
O=c1c2ccccc2nc(N2CCCC2)n1-c1ccc(Cl)cc1,,12.6 µM (active)
Cc1ccc2c(c1)N(CCC(=O)N1CCC3(CC1)OCCO3)C(=O)C(C)O2 (stereo not given),,2 µM (active)
CCc1ccccc1NC(=O)NC1CC2CCC(C1)N2Cc1cccs1 (stereo not given),-21.2% (inactive),
O=C(NCP(=O)(O)O)c1cccnc1,-14.3% [at 11.4 µM] (inactive),
Cc1cc2c(C(F)(F)F)cc(=O)oc2c2c1NCCC2,-22.3% (inactive),
NNC(N)=O,-9.12% (inactive),
COc1ccc(NC(=O)N2CCCC3(CCN(C(=O)Oc4ccccc4)CC3)C2)cc1,,12.6 µM (active)
S=P(C1CCCCC1)(C1CCCCC1)[C@H](c1cccnc1)N1CCCC1,,3.16 µM (active)

Compound,"activity, negative = inhibition",AC50
N[C@H](CP(=O)(O)O)C(=O)O,-1.26% (inactive),
CC1=NN(c2ccc(S(=O)(=O)O)cc2C)C(=[OH+])[C@H]1N=Nc1cc(S(=O)(=O)O)ccc1C(=O)O.O.[Cr],12.6% [at 11.4 µM] (inactive),
COc1ccc2c(c1)CCC1C2CC[C@]2(C)[C@H](NCCCCCCN3C(=O)C=CC3=O)CC[C@@H]12 (stereo not given in full),-6.9% (inactive),
CN1C(=O)COc2c(C(=O)N[C@@H]3CN4CCC3CC4)cc(Cl)cc21,-5.69% (inactive),
C[C@@]12CC[C@H]3[C@H](CC=C4C[C@@H](O)CC[C@@]43C)[C@@H]1CC[C@@H]2N(CCO)CCO,12.7% [at 11.4 µM] (inactive),
C#C[C@@]1(O)CC[C@@H]2[C@@H]3CCC4=CC(=O)CC[C@@]4(C)[C@H]3CC[C@]21C,-13.5% [at 25.6 µM] (inactive),
C[C@@H](Cc1ccc(OCC(=O)O)cc1)NC[C@H](O)c1cccc(Cl)c1,,25.1 µM (active) and inactive
CCCCc1ccc(C(=O)O)nc1,-1.67% [at 25.6 µM] (inactive),
CCN1CCN(S(=O)(=O)c2ccc(Cl)nc2)CC1,-12.9% (inactive),
CS(=O)(=O)O[C@H]1CN2CCC1CC2,-6.57% [at 11.4 µM] (inactive),
Cc1ncsc1CCCl,6.86% (inactive),
O=C(CCN1CC2CCC(CC2)C1)c1cccs1,-19.3% [at 11.4 µM] (inactive),
CCC(CC)C(=O)NC1CCSC1=O (stereo not given),10.8% (inactive),
c1csc(CN2CC[C@@]3(CCCNC3)C2)n1,-13.6% (inactive),
NS(=O)(=O)c1ccc(-c2ccc([As](=O)(O)O)cc2)cc1,-4.52% [at 11.4 µM] (inactive),
CO[C@@H]([CH2][Hg])CN1C(=O)c2ccccc2S1(=O)=O.Cn1c(=O)c2nc[nH]c2n(C)c1=O,2.75% [at 11.4 µM] (inactive),
CC[C@H](CO)NC(=O)[C@@H]1C=C2c3cccc4c3c(cn4C)C[C@@H]2N(C)C1,-17.3% (inactive),
Cc1nc2sccc2c(=O)n1-c1ccccc1Cl,4.91% [at 2.29 µM] (inactive),
NCCP(=O)(O)O,-6.9% [at 11.4 µM] (inactive),
Nc1nc(N)c(N=Nc2ccc([As](=O)(O)O)c(O)c2)c(N)n1,7% [at 11.4 µM] (inactive),
CCn1cc(C(=O)O)c(=O)c2cc3c(cc21)OCO3,-9.37% [at 25.6 µM] (inactive),
CC1=C2C(=O)[C@@H]3[C@@H](CC=C4C[C@@H](O)CC[C@@]43C)[C@H]2CC[C@@]12O[C@H]1C[C@H](C)CN[C@H]1[C@@H]2C,7.7% [at 11.4 µM] (inactive),
Cc1ccc(N=Nc2c(O)[nH]c(=O)[nH]c2=O)c([N+](=O)[O-])c1,14.9% (inactive),
O=C1N[C@@]2(CN3CCC2CC3)C(=O)N1CN(Cc1ccccc1)c1ccccc1,1.78% [at 11.4 µM] (inactive),

Compound,"activity, negative = inhibition",AC50
CO[C@@H](C)[C@](O)(C(=O)OCC1=CCN2CC[C@@H](O)[C@H]12)C(C)C,-1.31% [at 25.6 µM] (inactive),
CC(=O)OC1N=C(c2ccccc2)c2cc(Br)ccc2N(C)C1=O (stereo not given),inactive,
CN(C(=O)Cc1ccc(Cl)c(Cl)c1)[C@H](CN1CCCC1)c1ccccc1,,6.31 µM (active)
N[C@@H](CCCP(=O)(O)O)C(=O)O,-6.54% (inactive),
FC(F)(F)c1nc2ccc(SSc3ccc4nc(C(F)(F)F)[nH]c4c3)cc2[nH]1,4.91% [at 11.4 µM] (inactive),
C=CCN1C(=O)NC(=O)/C(=C/c2cccn2C)C1=O,8.88% [at 2.29 µM] (inactive),
c1cncc(CNCCN2CCNCC2)c1,-5.07% [at 11.4 µM] (inactive),
COc1cc(OC)c(/C=C2/C(=O)Nc3ccccc32)c(OC)c1,,2.51 µM (active)
CCCc1cc2c(n1CCO)C(C)C1CN(C(=O)c3ccccc3)C(C)(C(=O)OC)C21 (stereo not given),,10 µM (active)
COc1cc([C@@H](O)CN)ccc1O,-4.97% (inactive),
CCCCC/C=C\C/C=C\C/C=C\C/C=C\CCCC(=O)Nc1ccc(O)cc1,,5.01 µM (active)
[N-]=[N+]=CC(=O)CC[C@H](N)C(=O)O,-9.62% [at 11.4 µM] (inactive),
Cc1ccc(N(C)C(=O)Oc2cccc3ccc(C)nc23)cc1,,15.8 µM (active)
Cc1cc(C)c(-n2c(O)c(C=NCCN3CCOCC3)c(=O)[nH]c2=O)c(C)c1,,25.1 µM (active)
COc1ccc2[nH]cc(CCN)c2c1,-6.61% (inactive),
c1cc(CN2CC3(CCNCC3)C2)ccn1,-30.5% (inactive),
O=C(O)CP(=O)(O)c1ccc(Cl)cc1,8.85% (inactive),
O=C1NCN(c2ccccc2)C12CCN(CCCOc1ccc(F)cc1)CC2,18.9% (inactive),
NCCc1ccc(S(=O)(=O)F)cc1,inactive,
C[C@@H](C(=O)OC1C[C@H]2CC[C@@H](C1)N2C)c1ccc(Br)cc1 (stereo not given in full),-5.24% (inactive),
O=C(Cn1ncc2ccsc2c1=O)N1CCC2(CC1)OCCO2,-18.2% (inactive),
C[C@@H]1O[C@@H](O[C@H]2C[C@@H](O)[C@]3(CO)[C@@H]4[C@@H](O)C[C@]5(C)[C@H]([C@@H]6COC(=O)C6)CC[C@@]5(O)[C@H]4CC[C@@]3(O)C2)[C@H](O)[C@H](O)[C@@H]1O,-2.34% (inactive),
CCC/C=C(\CCC)C(NP(=O)(c1ccccc1)c1ccccc1)c1ccccc1 (stereo not given),,6.31 µM (active)
c1ccc(CCN2CCOCC2)nc1,-6.24% [at 11.4 µM] (inactive),

Compound,"activity, negative = inhibition",AC50
C[C@H]1CC[C@]2(OC1)O[C@@H]1C[C@@H]3[C@@H]4CC[C@H]5C[C@@H](O)CC[C@]5(C)[C@@H]4CC(=O)[C@@]3(C)[C@H]1[C@@H]2C,-5.6% [at 25.6 µM] (inactive),
O=C(c1cc(=O)[nH]c2ccc(Br)cc12)N1CCC2(CC1)OCCO2,-17.8% (inactive),
CN(N=O)C(=O)N[C@H]1[C@@H](O)[C@H](O)[C@H](CO)O[C@@H]1O,-4.4% [at 25.6 µM] (inactive),
N[C@@H](Cn1ccc(=O)n(Cc2ccc(C(=O)O)cc2)c1=O)C(=O)O,-7.16% (inactive),
COc1ccc2c(c1)[C@]13CCCC[C@@H]1[C@H](C2)NCC3,,15.8 µM (active)
N[C@H](CCl)C(=O)O,-5.68% (inactive),
CCCN(CCC)[C@@H]1CCc2c(OC)cccc2[C@@H]1C,-4.58% (inactive),
CN1CCN(c2ccc3ccccc3n2)CC1,inactive,
O=C(CCCN1CCC(n2c(=O)[nH]c3ccccc32)CC1)c1ccc(F)cc1,-10.2% [at 25.6 µM] (inactive),
COc1ccc2[nH]c3c(c2c1)CCNC3,-20.9% (inactive),
COc1ccc(C(=O)O[C@H]2CC[C@@]3(C)[C@H]4CC[C@H]5[C@]3(C[C@]3(O)[C@H]6CN7C[C@H](C)CC[C@H]7[C@](C)(O)[C@]6(O)[C@H](O)C[C@]53O)O[C@]24O)cc1OC,-3.45% [at 11.4 µM] (inactive),
C[C@@H](COc1ccccc1)N(CCCl)Cc1ccccc1,-18.7% [at 25.6 µM] (inactive),
CN1[C@@H](C[C@@H](O)c2ccccc2)CCC[C@@H]1C[C@H](O)c1ccccc1,20.8% [at 25.6 µM] (inactive),
O=S1(=O)N(CCN2CC=C(c3c[nH]c4cc(F)ccc34)CC2)c2cccc3c2N1CCC3,,5.01 µM (active)
C[C@H](OP(=O)(O)O)[C@H](N)C(=O)O,-9.79% [at 11.4 µM] (inactive),
O=C(Oc1ccccc1)N1CCC[C@@]2(CCN(C(c3ccccc3)c3ccccc3)C2)C1,,10 µM (active)
c1ccc2cc(CC3=NCCN3)ccc2c1,inactive,
ClCCNc1nc2ccc(Cl)cc2[nH]1,inactive,
CC[C@H]1CN2CC[C@@H]1C[C@H]2[C@@H](O)c1ccnc2ccc(OC)cc12,8.8% [at 25.6 µM] (inactive),
COCCCN1Cc2ccccc2C1=N,-4.09% (inactive),
CCCN(CCC)[C@H]1CCc2c(F)ccc(O)c2C1,inactive,
CN1CCCC2(CCN(C(=O)c3ccncc3)CC2)C1,-21.7% (inactive),
Cc1nc2ccccc2c(=O)n1-n1cnnc1,-13.4% (inactive),
